# Test results as given in PubChem BioAssay (EPA / NIEHS).
# Inconclusive results are not listed. Activity calls are given as the source filed them. The calls were made as follows, unless noted: active = hit-call score of the fitted dose curve at least 0.9, where 1 is the maximum; inconclusive = response in the unintended direction; inactive = score below 0.9.
# Experiments:
# [1] = target: human Aurora Kinase A - serine/threonine-protein Kinase 6 (AurA), AURKA (gene 6790) (UniProt O14965); assay: NVS_ENZ_hAurA: NovaScreen (NVS) Enzymatic Assay for human Aurora Kinase A - serine/threonine-protein Kinase 6 (AurA) (AID 2283142)
# Outline: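 Recombinant human AurA activity read by fluorescence after mobility-shift separation of product from substrate; 1 hour incubation. Chemicals first run in duplicate at 25 uM, then concentration series to 50 uM if over threshold; fitted relative to DMSO.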
# [2] = target: human Fibroblast Growth Factor Receptor 1 (FGFR1), FGFR1 (gene 2260) (UniProt P11362); assay: NVS_ENZ_hFGFR1: NovaScreen (NVS) Enzymatic Assay for human Fibroblast Growth Factor Receptor 1 (FGFR1) (AID 2283159)
# Outline: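 Cell-free recombinant kinase with fluorescent substrate, product separated by electrophoretic mobility shift; read 1 hour after dosing, loss of signal relative to DMSO. Initial screen in duplicate at 25 uM, actives followed in concentration series.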
# [3] = target: human MET Proto-Oncogene, Receptor Tyrosine Kinase (MET), MET (gene 4233) (UniProt P08581); assay: NVS_ENZ_hMet: NovaScreen (NVS) Enzymatic Assay for human MET Proto-Oncogene, Receptor Tyrosine Kinase (MET) (AID 2283180)
# Outline: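 Hits from a 25 uM duplicate screen were retested in concentration series up to 50 uM. Enzyme activity was measured by fluorescence after electrophoretic separation of product from substrate, 1 h after compound addition, relative to DMSO.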
# [4] = target: human Protein Tyrosine Phosphatase Non-receptor Type 2 (PTPN2), PTPN2 (gene 5771) (UniProt P17706); assay: NVS_ENZ_hPTPN2: NovaScreen (NVS) Enzymatic Assay for human Protein Tyrosine Phosphatase Non-receptor Type 2 (PTPN2) (AID 2283207)
# Outline: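 Activity measured as fluorescence after mobility-shift separation of substrate and product, 1 h after compound. Duplicate single-point 25 uM primary testing, concentration series for actives; inhibition scored as signal loss relative to DMSO baseline.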
# [5] = target: human Raf-1 Proto-Oncogene, serine/threonine Kinase (RAF1), RAF1 (gene 5894) (UniProt P04049); assay: NVS_ENZ_hRAF1: NovaScreen (NVS) Enzymatic Assay for human Raf-1 Proto-Oncogene, serine/threonine Kinase (RAF1) (AID 2283216)
# Outline: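 Single-point screening at 25 uM (duplicate), followed by singleton concentration-response to 50 uM maximum for chemicals exceeding threshold. Enzyme activity from fluorescent substrate-product mobility-shift separation after 1 h, relative to DMSO.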
# [6] = target: human Tyrosine Protein Kinase Receptor Tie-2 (Tie2), TEK (gene 7010) (UniProt Q02763); assay: NVS_ENZ_hTie2: NovaScreen (NVS) Enzymatic Assay for human Tyrosine Protein Kinase Receptor Tie-2 (Tie2) (AID 2283225)
# Outline: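 Substrate and product were separated by mobility shift and detected by fluorescence after a 1-hour reaction with recombinant Tie2. Chemicals passing a 25 uM single-point screen were titrated to a maximum of 50 uM. Results were normalized to DMSO baseline.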
# [7] = system: rat Monoamine Oxidase, MAO-A, Central (MAOAC), gene 29253; assay: NVS_ENZ_rMAOAC: NovaScreen (NVS) Enzymatic Assay for rat Monoamine Oxidase, MAO-A, Central (MAOAC) (AID 2283243);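 also: potency refers to inhibition seen as signal drop below DMSO baseline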
# Outline: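 Scintillation read-out of MAO-A activity in rat brain lysate, 1.5 h post-dosing. Primary single-concentration screen: 25 uM, duplicate; actives re-tested in concentration series. DMSO = negative control/baseline.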
# [8] = target: human Matrix Metalloproteinase-1 (MMP1), MMP1 (gene 4312) (UniProt P03956); assay: NVS_ENZ_hMMP1: NovaScreen (NVS) Enzymatic Assay for human Matrix Metalloproteinase-1 (MMP1) (AID 2283181)
# Outline: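 Cell-free fluorescent substrate assay of human MMP1, read after 1 h. A single 25 uM duplicate screen was followed by concentration series to a maximum of 50 uM for actives meeting threshold; inhibition analysed against DMSO baseline.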
# [9] = target: human NIMA (Never In Mitosis Gene A)-Related Kinase 2 (NEK2), NEK2 (gene 4751) (UniProt P51955); assay: NVS_ENZ_hNEK2: NovaScreen (NVS) Enzymatic Assay for human NIMA (Never In Mitosis Gene A)-Related Kinase 2 (NEK2) (AID 2283188)
# Outline: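 Compounds were first screened in duplicate at 25 uM, with actives followed up in concentration series. Recombinant NEK2 activity, cell-free, was read 1 h after dosing by fluorescence intensity after mobility-shift separation. Signal loss was scored against DMSO.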
# PPP2CA (gene 5515) = PPP2CA (gene 5515) (UniProt P67775); assay: NVS_ENZ_hPPP2CA: NovaScreen (NVS) Enzymatic Assay for human Protein Phosphatase 2 Aatalytic subunit Alpha (PPP2CA) (AID 2283199)
# Outline: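 Cell-free phosphatase activity: fluorescent substrate turnover by recombinant human enzyme, resolved by mobility shift at 1.33 h. Compounds passing the 25 uM duplicate primary screen were rerun in singleton series with a 50 uM top concentration.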
# [10] = target: rat Acetylcholinesterase (AChE), Ache (gene 83817) (UniProt P37136); assay: NVS_ENZ_rAChE: NovaScreen (NVS) Enzymatic Assay for rat Acetylcholinesterase (AChE) (AID 2283233)
# Outline: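 Compounds first screened at 25 uM in duplicate, then those passing threshold tested in concentration series up to 50 uM, against AChE from rat brain membranes. Enzyme activity read by absorbance at 0.33 h; inhibition scored versus DMSO.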
# [11] = CCTE_Harrill_HTTr_Apoptosis_PRF_DMEM_12hr: (Pilot) CCTE's 12-hour Apoptosis Assessment for the High-Throughput Transcriptomics (HTTr) Platform, in MCF-7 cells cultured in phenol red-free DMEM + 10% charcoal-stripped fetal bovine serum, Harrill Lab (AID 2283985; active = hit-call score of the fitted dose curve at least 0.9, where 1 is the maximum; inactive = score below 0.9)
# Outline: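 Caspase-3/7 activity by CellEvent Green high content imaging after 12 h compound exposure (eight concentrations) in MCF-7 grown in phenol red-free DMEM plus 10% charcoal-stripped serum; DMSO as baseline.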
# [12] = target: rat Monoamine Oxidase, MAO-B, Central (MAOBC), Maob (gene 25750) (UniProt P19643); assay: NVS_ENZ_rMAOBC: NovaScreen (NVS) Enzymatic Assay for rat Monoamine Oxidase, MAO-B, Central (MAOBC) (AID 2283238)
# Outline: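 Here MAO-B activity in rat brain preparations is quantified radiometrically, counts taken at 1.17 hours. Concentration-response runs reach 50 uM, with plate controls, and values are fitted as loss of signal from the DMSO baseline.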
# [13] = target: rat Corticotropin Releasing Factor Receptor (CRF), Crhr1 (gene 58959) (UniProt P35353); assay: NVS_GPCR_rCRF: NovaScreen (NVS) G Protein-Coupled Receptor Assay for rat Corticotropin Releasing Factor Receptor (CRF) (AID 2283300)
# Outline: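 Single-concentration (25 uM, duplicate) radioligand binding on rat cortical membrane preparations, counted by scintillation after 2 h. Activity scored as signal loss relative to DMSO negative control.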
# [14] = target: rat Monoamine Oxidase, MAO-B, Peripheral (MAOBP), Maob (gene 25750) (UniProt P19643); assay: NVS_ENZ_rMAOBP: NovaScreen (NVS) Enzymatic Assay for rat Monoamine Oxidase, MAO-B, Peripheral (MAOBP) (AID 2283242)
# [15] = target: rat Neurotensin Receptor (NTS), Ntsr1 (gene 366274) (UniProt P20789); assay: NVS_GPCR_rNTS: NovaScreen (NVS) G Protein-Coupled Receptor Assay for rat Neurotensin Receptor (NTS) (AID 2283308)
# Outline: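 Single-point duplicates at 25 uM, then concentration series to 50 uM max for hits, measured radioligand displacement on rat forebrain membrane preparations. Bound label counted by filtration scintillation at 1 h; signal loss relative to DMSO fitted.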
# [16] = target: rat Oxytocin Receptor (OXT), Oxtr (gene 25342) (UniProt P70536); assay: NVS_GPCR_rOXT: NovaScreen (NVS) G Protein-Coupled Receptor Assay for rat Oxytocin Receptor (OXT) (AID 2283330)
# Outline: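 Binding to rat uterine membrane receptor was followed by scintillation counting of filter-trapped radioligand after 1 h. A 25 uM duplicate single-point screen preceded concentration series with a top of 50 uM. Signal loss was analysed relative to DMSO.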
# [17] = ATG_M_32_XSP2: Attagene TRANS-FACTORIAL Multi-Species (XSP2) HepG2 Assay for M19 Transcription Factor (Internal Marker) (AID 2283826)
# Outline: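 Total RNA is taken from compound-treated HepG2 cells after 24 h and reverse-transcribed; reporter cDNA is PCR-amplified, end-labelled with 6-FAM, digested with HpaI for 2h at 37 C and sized by capillary electrophoresis. Activity is fitted in the positive direction against DMSO.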
# [18] = target: human Phosphatase and Tensin Homolog (PTEN), PTEN (gene 5728) (UniProt P60484); assay: NVS_ENZ_hPTEN: NovaScreen (NVS) Enzymatic Assay for human Phosphatase and Tensin Homolog (PTEN) (AID 2283203)
# Outline: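 Loss of fluorescent product signal after mobility-shift separation reports PTEN activity, recombinant human enzyme, 1 h after compound addition. Single 25 uM duplicate screen, then concentration-response on actives; DMSO baseline.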
# [19] = target: Voltage-dependent N-type calcium channel subunit alpha-1B (Rattus norvegicus) (UniProt Q02294); assay: NVS_IC_rCaChN: NovaScreen (NVS) Ion Channel Assay for rat Calcium Channel, Type N (CaChN) (AID 2283317)
# [20] = target: rat Adenylate Cyclase, Forskolin Stimulated, Adcy5 (gene 64532) (UniProt Q04400); assay: NVS_ENZ_rACFSKBinding: NovaScreen (NVS) Enzymatic Assay for rat Adenylate Cyclase, Forskolin Stimulated (AID 2283232)
# Outline: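 Chemicals were first tested at 25 uM in duplicate, then hits run as concentration series with top concentration 50 uM. Enzyme source was rat forebrain membranes; radiometric filter read-out after 1 h, referenced to DMSO.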
# [21] = target: Norway rat Vesicular Monoamine Transporter (VMAT2), neurotransmitter transporter, Slc18a2 (gene 25549) (UniProt Q01827); assay: NVS_TR_rVMAT2: NovaScreen (NVS) Transporter Assay for Norway rat Vesicular Monoamine Transporter (VMAT2), neurotransmitter transporter (AID 2283376);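 also: actives lower the bound radioligand signal below the DMSO level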
# Outline: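 Binding endpoint from rat forebrain tissue, cell-free; 1 h incubation; filtered radioligand counted; 25 uM duplicate primary then dose series; DMSO negative control.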
# [22] = Tanguay_ZF_120hpf_MUSC: Oregon State University Tanguay Lab 120 Hour Post-fertilization zebrafish Assay for Muscle Malformation (AID 2284401; active = hit-call score of the fitted dose curve at least 0.9, where 1 is the maximum; inactive = score below 0.9)
# Outline: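 Scored as a binary brightfield endpoint at 120 hpf, fitted versus DMSO. Single dechorionated wild-type (Tropical 5D) zebrafish embryos per well, statically exposed at 28C from 6 hpf onward with final DMSO 0.64%.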
# Chain of human MET Proto-Oncogene, Receptor Tyrosine Kinase (MET), MET (gene 4233) (P08581 whole entry, looked up): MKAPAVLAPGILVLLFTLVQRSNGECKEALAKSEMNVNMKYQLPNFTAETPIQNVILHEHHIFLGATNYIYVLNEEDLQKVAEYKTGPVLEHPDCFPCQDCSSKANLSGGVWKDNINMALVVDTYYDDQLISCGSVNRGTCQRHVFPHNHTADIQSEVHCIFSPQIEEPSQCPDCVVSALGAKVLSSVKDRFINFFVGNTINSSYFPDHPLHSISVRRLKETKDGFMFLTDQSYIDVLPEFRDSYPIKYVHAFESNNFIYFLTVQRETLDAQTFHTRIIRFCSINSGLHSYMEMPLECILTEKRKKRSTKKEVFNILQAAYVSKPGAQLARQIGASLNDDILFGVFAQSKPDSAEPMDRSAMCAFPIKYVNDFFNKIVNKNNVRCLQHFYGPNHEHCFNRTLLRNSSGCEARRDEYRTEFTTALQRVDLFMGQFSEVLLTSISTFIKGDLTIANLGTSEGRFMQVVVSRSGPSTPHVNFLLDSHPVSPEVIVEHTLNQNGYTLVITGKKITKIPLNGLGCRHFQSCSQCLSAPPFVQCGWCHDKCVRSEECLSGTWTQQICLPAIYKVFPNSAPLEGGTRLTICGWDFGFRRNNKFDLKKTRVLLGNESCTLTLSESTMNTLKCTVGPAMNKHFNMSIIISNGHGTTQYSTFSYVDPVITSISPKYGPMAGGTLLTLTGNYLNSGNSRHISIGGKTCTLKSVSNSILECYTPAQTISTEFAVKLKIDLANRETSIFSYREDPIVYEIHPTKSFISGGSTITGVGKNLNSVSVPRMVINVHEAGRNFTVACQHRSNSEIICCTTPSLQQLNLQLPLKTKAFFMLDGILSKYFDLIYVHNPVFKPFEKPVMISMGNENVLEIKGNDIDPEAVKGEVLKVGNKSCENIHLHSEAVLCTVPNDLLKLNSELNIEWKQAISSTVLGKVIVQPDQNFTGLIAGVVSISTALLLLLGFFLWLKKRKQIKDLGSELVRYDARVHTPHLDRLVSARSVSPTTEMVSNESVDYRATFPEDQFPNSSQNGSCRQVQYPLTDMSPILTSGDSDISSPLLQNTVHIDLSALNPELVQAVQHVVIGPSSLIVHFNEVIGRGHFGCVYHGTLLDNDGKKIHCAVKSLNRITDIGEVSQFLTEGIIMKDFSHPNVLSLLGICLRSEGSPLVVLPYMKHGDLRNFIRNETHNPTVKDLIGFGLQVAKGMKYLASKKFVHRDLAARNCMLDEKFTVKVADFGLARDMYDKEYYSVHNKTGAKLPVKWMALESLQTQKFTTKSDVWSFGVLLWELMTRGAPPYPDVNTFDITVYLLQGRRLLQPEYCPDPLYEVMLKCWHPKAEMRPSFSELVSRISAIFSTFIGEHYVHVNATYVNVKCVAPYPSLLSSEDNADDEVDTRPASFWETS
# Chain of human Protein Tyrosine Phosphatase Non-receptor Type 2 (PTPN2), PTPN2 (gene 5771) (P17706 whole entry, looked up): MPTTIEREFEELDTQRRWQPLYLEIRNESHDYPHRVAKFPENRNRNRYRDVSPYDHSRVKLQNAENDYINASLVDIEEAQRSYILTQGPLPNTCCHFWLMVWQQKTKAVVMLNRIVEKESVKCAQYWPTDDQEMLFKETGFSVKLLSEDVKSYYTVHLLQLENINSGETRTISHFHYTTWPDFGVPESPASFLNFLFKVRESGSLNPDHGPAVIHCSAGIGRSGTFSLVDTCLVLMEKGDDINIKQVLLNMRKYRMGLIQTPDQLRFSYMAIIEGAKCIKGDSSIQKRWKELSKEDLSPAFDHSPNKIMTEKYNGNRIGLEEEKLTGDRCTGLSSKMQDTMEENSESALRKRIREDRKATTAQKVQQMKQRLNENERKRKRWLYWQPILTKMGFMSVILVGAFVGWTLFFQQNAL
# Chain of human NIMA (Never In Mitosis Gene A)-Related Kinase 2 (NEK2), NEK2 (gene 4751) (P51955 whole entry, looked up): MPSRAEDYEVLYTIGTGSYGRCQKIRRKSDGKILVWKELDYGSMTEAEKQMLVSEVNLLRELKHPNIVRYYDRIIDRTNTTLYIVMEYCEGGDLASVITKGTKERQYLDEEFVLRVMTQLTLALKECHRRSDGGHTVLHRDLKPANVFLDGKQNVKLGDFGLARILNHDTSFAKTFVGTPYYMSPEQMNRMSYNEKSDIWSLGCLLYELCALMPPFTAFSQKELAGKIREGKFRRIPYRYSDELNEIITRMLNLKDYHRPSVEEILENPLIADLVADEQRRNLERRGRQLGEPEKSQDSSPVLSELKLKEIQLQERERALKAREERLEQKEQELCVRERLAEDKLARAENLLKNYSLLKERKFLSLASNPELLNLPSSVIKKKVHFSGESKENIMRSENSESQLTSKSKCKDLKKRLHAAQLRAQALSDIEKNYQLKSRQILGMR
# Chain of rat Oxytocin Receptor (OXT), Oxtr (gene 25342) (P70536 whole entry, looked up): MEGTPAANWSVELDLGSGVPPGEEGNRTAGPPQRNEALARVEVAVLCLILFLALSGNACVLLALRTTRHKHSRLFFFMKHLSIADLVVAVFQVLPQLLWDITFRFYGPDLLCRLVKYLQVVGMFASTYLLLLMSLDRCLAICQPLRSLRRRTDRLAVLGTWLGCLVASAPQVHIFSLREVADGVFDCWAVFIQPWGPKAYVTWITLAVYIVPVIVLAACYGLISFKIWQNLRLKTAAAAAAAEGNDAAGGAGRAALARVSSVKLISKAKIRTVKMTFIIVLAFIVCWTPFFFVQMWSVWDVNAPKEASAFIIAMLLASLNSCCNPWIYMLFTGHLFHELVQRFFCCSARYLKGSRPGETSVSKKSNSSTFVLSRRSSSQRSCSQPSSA
# Chain of human Matrix Metalloproteinase-1 (MMP1), MMP1 (gene 4312) (P03956 whole entry, looked up): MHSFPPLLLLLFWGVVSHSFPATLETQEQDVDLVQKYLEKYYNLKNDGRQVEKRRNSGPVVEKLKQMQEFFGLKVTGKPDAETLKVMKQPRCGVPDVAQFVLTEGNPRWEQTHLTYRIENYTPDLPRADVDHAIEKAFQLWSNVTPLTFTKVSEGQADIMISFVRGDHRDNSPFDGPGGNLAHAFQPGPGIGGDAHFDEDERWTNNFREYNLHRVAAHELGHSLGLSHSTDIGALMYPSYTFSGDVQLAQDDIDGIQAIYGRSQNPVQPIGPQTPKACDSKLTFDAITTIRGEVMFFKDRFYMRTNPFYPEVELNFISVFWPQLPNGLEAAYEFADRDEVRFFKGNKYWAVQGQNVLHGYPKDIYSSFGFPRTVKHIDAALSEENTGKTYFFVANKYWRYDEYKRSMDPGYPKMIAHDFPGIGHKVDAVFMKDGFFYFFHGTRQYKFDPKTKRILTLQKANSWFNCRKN
# Chain of PPP2CA (gene 5515) (P67775 whole entry, looked up): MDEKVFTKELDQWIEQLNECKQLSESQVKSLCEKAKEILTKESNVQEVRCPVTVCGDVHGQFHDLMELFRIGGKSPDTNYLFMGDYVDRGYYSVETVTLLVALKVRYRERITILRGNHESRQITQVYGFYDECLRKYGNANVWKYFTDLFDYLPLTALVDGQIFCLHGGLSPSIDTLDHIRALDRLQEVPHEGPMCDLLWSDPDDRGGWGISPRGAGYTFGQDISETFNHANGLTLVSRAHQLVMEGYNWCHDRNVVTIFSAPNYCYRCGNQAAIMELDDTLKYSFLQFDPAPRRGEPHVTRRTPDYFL
# Chain of rat Acetylcholinesterase (AChE), Ache (gene 83817) (P37136 whole entry, looked up): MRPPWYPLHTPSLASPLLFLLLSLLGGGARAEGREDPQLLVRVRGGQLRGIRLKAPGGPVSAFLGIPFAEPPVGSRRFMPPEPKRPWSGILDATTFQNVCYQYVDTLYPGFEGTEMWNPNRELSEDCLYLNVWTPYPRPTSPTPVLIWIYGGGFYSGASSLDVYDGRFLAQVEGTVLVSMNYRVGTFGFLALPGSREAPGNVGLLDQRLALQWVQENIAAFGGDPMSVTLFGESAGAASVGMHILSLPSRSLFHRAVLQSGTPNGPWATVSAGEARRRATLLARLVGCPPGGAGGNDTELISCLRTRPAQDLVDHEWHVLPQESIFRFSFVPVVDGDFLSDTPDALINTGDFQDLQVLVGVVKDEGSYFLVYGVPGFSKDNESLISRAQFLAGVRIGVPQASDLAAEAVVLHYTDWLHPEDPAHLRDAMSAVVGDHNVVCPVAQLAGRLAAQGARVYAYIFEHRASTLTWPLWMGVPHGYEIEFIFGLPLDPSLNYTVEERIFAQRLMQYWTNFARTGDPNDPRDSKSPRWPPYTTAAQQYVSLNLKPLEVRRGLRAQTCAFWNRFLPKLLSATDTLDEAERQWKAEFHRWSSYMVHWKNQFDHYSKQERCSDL
# Chain of rat Corticotropin Releasing Factor Receptor (CRF), Crhr1 (gene 58959) (P35353 whole entry, looked up): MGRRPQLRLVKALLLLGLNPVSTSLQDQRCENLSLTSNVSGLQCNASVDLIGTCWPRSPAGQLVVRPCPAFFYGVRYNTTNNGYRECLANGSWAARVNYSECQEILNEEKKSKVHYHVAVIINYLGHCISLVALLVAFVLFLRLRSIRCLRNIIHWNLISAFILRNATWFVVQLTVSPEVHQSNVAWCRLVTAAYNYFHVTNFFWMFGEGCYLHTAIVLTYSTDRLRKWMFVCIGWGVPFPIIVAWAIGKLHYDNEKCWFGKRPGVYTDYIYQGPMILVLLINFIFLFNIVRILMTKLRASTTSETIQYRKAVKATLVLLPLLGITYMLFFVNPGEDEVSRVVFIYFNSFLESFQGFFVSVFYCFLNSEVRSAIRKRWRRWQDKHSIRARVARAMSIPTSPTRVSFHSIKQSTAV
# Chain of human Phosphatase and Tensin Homolog (PTEN), PTEN (gene 5728) (P60484 whole entry, looked up): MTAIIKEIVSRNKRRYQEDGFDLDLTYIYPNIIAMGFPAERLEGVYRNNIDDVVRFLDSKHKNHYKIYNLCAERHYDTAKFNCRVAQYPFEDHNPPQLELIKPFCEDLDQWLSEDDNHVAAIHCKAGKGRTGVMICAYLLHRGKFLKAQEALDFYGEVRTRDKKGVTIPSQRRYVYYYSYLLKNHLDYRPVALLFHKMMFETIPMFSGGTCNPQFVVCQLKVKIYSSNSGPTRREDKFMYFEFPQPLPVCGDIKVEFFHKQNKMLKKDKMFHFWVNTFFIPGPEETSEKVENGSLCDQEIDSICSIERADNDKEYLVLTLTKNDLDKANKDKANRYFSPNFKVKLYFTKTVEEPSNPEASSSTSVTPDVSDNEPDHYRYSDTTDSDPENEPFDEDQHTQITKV
structure (smiles),measurement,setting,value
O=C(O)c1cc(N=Nc2ccc(S(=O)(=O)Nc3ccccn3)cc2)ccc1O,outcome,[1],inactive
same,outcome,[2],inactive
same,outcome,[3],inactive
same,outcome,[4],inactive
same,outcome,[5],inactive
same,outcome,[6],inactive
same,outcome,[7],inactive
c1ccc2ccccc2c1,outcome,[3],inactive
O=C(O)c1ccc2c(c1)nc(C(=O)NC1CCN(C3CC3)CC1)n2Cc1cc(-c2ccc(Cl)s2)on1,outcome,[3],inactive
CC(C)(C)c1csc(-c2cc3cc(OCc4ccccc4CC(=O)O)ccc3o2)n1,AC50,[8],22.5 µM (active)
same,outcome,[9],inactive
COc1ccc2sc(C(=O)Nc3nnn[nH]3)c(OC(C)C)c2c1,outcome,[8],inactive
CC/C(=C(/CC)c1ccc(O)cc1)c1ccc(O)cc1,outcome,[9],inactive
same,outcome,PPP2CA (gene 5515),inactive
same,outcome,[4],inactive
O=C(O)CC(O)C(=O)O (stereo not given),outcome,[4],inactive
CCCCc1oc2ccccc2c1C(=O)c1cc(I)c(OCCN(CC)CC)c(I)c1,outcome,[10],inactive
same,outcome,[11],inactive
CCCCCCCC=O,outcome,[10],inactive
O=C(O)c1cccc(C[C@@H]2COc3ccc(OCc4nc5cc(F)ccc5s4)cc3[C@@H]2O)c1,AC50,[12],17.8 µM (active)
same,outcome,[13],inactive
CC=Cc1ccc(O)c(OC)c1,outcome,[14],inactive
Cc1oc(-c2ccccc2)nc1CCOc1cccc2c1ccn2CCC(=O)O,outcome,[13],inactive
Cc1cn([C@H]2C[C@H](N=[N+]=[N-])[C@@H](CO)O2)c(=O)[nH]c1=O,outcome,[15],inactive
CC[C@H](C)C(=O)O[C@H]1C[C@H](O)C=C2C=C[C@H](C)[C@H](CC[C@@H](O)C[C@@H](O)CC(=O)O)[C@H]21,outcome,[16],inactive
OCCOCCOCCO,outcome,[16],inactive
Clc1nc(Cl)c(Cl)c(Cl)c1Cl,outcome,[17],inactive
c1ccc(C(O[C@@H]2CCCN(CCc3ccc4c(c3)OCO4)C2)c2ccccc2)cc1,outcome,[9],inactive
same,AC50,[14],22 µM (active)
CCN(Cc1cccc(S(=O)(=O)O)c1)c1ccc(C(=C2C=CC(=[N+](CC)Cc3cccc(S(=O)(=O)O)c3)C=C2)c2ccccc2S(=O)(=O)[O-])cc1,outcome,PPP2CA (gene 5515),inactive
CCCCCCCCCC,outcome,[18],inactive
same,outcome,[19],inactive
same,outcome,[16],inactive
CC(C)(O)c1coc(S(=O)(=O)NC(=O)Nc2c3c(cc4c2CCC4)CCC3)c1,outcome,[18],inactive
c1ccc2n[nH]nc2c1,outcome,[4],inactive
O=P(OC(CCl)CCl)(OC(CCl)CCl)OC(CCl)CCl,outcome,[20],inactive
same,outcome,[17],inactive
OCCC(F)(F)C(F)(F)C(F)(F)C(F)(F)C(F)(F)C(F)(F)F,outcome,[20],inactive
same,outcome,[21],inactive
same,outcome,[22],inactive
